From PubChem BioAssay AID1721 (National Center for Advancing Translational Sciences (NCATS), 2009)
About 1,100 (0.38%) of roughly 290,000 compounds were called active. The list comes from a sample in which actives are over-represented; it also holds similar structures and randomly drawn compounds. Values without a mark were called inactive. The call rests on the fitted dose curve; in most records, active means well fitted inhibition curve with a large enough effect; inconclusive means small, poorly fitted or top-dose-only effect, or another doubt; inactive means no such curve, though single readings can be large or run the other way.

biological target: Pyruvate kinase (Leishmania mexicana) (UniProt Q27686); assay: qHTS Assay for Inhibitors of Leishmania Mexicana Pyruvate Kinase (LmPK); conditions: purified LmPK, Kinase-Glo ATP luminescence, 1 h; series mostly up to 57.5 µM; activity change, negative = inhibition: at the top concentration
Sequence (Q27686 whole entry, looked up): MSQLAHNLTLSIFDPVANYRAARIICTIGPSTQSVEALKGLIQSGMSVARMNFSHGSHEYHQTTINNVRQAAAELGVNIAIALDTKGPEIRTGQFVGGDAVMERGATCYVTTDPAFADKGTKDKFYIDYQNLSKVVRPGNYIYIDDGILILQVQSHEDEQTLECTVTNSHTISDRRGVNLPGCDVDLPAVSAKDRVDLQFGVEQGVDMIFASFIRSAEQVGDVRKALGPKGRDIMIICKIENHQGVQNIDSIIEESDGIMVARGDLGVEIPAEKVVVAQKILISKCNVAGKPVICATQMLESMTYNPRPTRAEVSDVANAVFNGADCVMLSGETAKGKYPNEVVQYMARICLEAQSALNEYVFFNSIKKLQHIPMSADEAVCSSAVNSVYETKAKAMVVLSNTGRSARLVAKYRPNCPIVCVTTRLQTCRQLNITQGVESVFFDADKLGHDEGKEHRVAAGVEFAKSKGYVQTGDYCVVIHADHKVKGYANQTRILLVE
Text: NIH Chemical Genomics Center [NCGC] Malcolm Walkinshaw, Hugh Morgan, Linda Gilmore University of Edinburgh, UK MLPCN Grant: 1 R03 MH085697-01 NCGC Assay Overview: Pyruvate kinase (L. Mexicana) (LmPK) enzyme was supplied as a highly purified (>95% pure) sulphate-free preparation from University of Edinburgh, UK and assayed for its ability to generate ATP from ADP using phosphoenolpyruvate (PEP) as a substrate. ATP generation was detected in a coupled reaction by luciferase-mediated luminescence, an ATP-dependent process. […] The enzyme was assayed at an intermediate level of activity to screen for both inhibitors and activators.
NCGC Assay Protocol Summary: Three uL of enzyme mix (kept on ice) in assay buffer (50 mM Imidazole pH7.2, 50 mM KCl, 7 mM MgCl2, 0.01% Tween 20, 0.05% BSA) containing PEP (0.5 mM final concentration) and LmPK (0.1 nM final concentration) was dispensed into white solid bottom 1,536 well microtiter plates. 23 nL of compound were delivered by a pin tool and 1 uL of ADP mix in assay buffer (r.t; 0.1 mM final ADP concentration) was added. Plates were incubated at room temperature for 1 hour. Two uL of detection mix (Kinase-Glo, Promega; at 4 degree Celsius protected from light) was added and luminescence read by a ViewLux (Perkin Elmer) at 1 second exposure/plate. Data were normalized to the uninhibited and AC100 inhibition (no enzyme). To monitor activation, the first column contained a five-fold concentration of LmPK (0.5 nM).
On the % scale 0 is the no-effect control and ±100 the full control effect; potency means the concentration at half of the fitted maximal effect.

Compound | activity change, negative = inhibition [%] | Potency
COc1ccc(Cc2nc(-c3ccccn3)no2)cc1OC | 2.13 | –
S=c1[nH]ccn1-c1ccc(Cl)cc1 | – | 25.1 µM (active)
CC1CC(C)CN(c2ccc(S(=O)(=O)N3CCOCC3)cc2)C1 (centres undefined) | -0.351 | –
CCN(CC)S(=O)(=O)c1ccc(-c2cn3ccc(C)cc3n2)cc1 | 6.04 | –
CC(C)[C@H](NC(=O)N1CCn2c1nc1ccccc12)C(=O)NCc1ccc2c(c1)OCO2 | 9.8 | –
COc1ccccc1C(=O)NC(=S)Nc1ccccc1N1CCCCC1 | -1.2 | –
COc1ccc(-c2cn3cccnc3n2)cc1 | -19.6 | –
COc1ccc(C(=O)C[n+]2ccc(C)cc2)cc1 | -0.711 | –
COc1ccc(C(=O)O/N=C(\N)c2ccccn2)cc1[N+](=O)[O-] | 4.73 | –
COc1ccc(NC(=O)c2cc(-c3ccc(C)cc3)on2)cc1 | 0.318 | –
O=C1CSC(c2ccccc2)N1c1nc(-c2ccc(Cl)cc2Cl)cs1 (centres undefined) | 3.75 | –
Cc1cccc(NC(=O)c2cc(S(=O)(=O)N3CCC4(CC3)OCCO4)ccc2F)c1 | -12.3 | –
Clc1ccc(-c2ncc3ccccn23)c(Cl)c1 | 13.2 | –
COc1cccc(/C=C/c2ccc3ccccc3n2)c1OC(C)=O | – | 25.1 µM (active)
O=C(Nc1cccc(-c2nc3ccccc3[nH]2)c1)c1ccc(C(=O)Nc2cccc(-c3nc4ccccc4[nH]3)c2)cc1 | -0.55 | –
COc1ccc(Br)cc1C(=O)NC(=S)Nc1cc(-c2nc3ccccc3[nH]2)ccc1C | -0.276 | –
Cc1nc(NC(=O)c2ccc3c(c2)OCCO3)ccc1Br | -11.3 | –

Compound | activity change, negative = inhibition [%] | Potency
CC1CCC2CCCCC2N1C(=O)c1cc([N+](=O)[O-])cc([N+](=O)[O-])c1 (centres undefined) | -2.35 | –
CC(=O)N(C1=C(Cl)C(=O)c2ccccc2C1=O)c1ccc(C(=O)O)cc1 | – | 4.47 µM (active)
COc1ccc(-c2cn3ccc(C)cc3n2)cc1 | – | 8.91 µM (active)
CCOC(=O)C(C)n1cnc2c(nnn2-c2ccc(F)cc2)c1=O (centres undefined) | -2.05 | –
COc1cc2c(C(=O)N(C)c3cc(Cl)ccc3OC)cn(C)c(=O)c2cc1OC | 1.4 | –
COc1ccc(-c2nc3cc([N+](=O)[O-])ccc3o2)cc1OC | 3.94 | –
Cc1cc(CN(C)C(=O)c2cc(COc3ccc(C)c(C)c3)on2)n[nH]1 | -9.74 | –
CSc1cccc(NC(=S)N(C(C)C)C(C)c2ccccn2)c1 (centres undefined) | 7.92 | –
C=CCOc1ccc(C(=O)Nc2ccccc2C(=O)N2CCCC2)cc1 | 3.25 | –
COc1ccc(C2=Nc3cc(C)ccc3OC2)cc1 | – | 11.2 µM (active)
N#C/C(=C\C1=C(N2CCOCC2)C(=C\c2ccccc2)/CC1)C(=O)Nc1ccccc1F | -21.5 | –
Cc1ccc(NS(=O)(=O)c2c(C)[nH]c(C)c2C(=O)N2CCCCC2)c(C)c1 | 3.83 | –
C[C@H](NC(=O)C1CCN(S(=O)(=O)c2ccccc2)CC1)C(=O)NCc1ccccc1 | 7.11 | –
Cn1cc([N+](=O)[O-])c(C(=O)Nc2ccc3c(c2)OCCO3)n1 | – | 14.1 µM (active)
C(=N\N1CCN(c2ccccn2)CC1)/C1=C(N2CCOCC2)C(=C/c2ccccc2)/CC1 | 0.842 | –
COc1ccc(OC)c(-n2c(-c3ccn[nH]3)n[nH]c2=S)c1 | – | 20 µM (active)
CC(=O)NC1=NN(C(C)=O)C(C)(c2ccc(Cl)s2)S1 (centres undefined) | -1.14 | –
